Measurements reported in PubChem BioAssay AID1903 (Southern Research Specialized Biocontainment Screening …, 2009).
Several values for one entry are separate records, joined by “and”; a condition that tells them apart may be missing. Identical values can stand only once. About 1,200 (0.39%) of roughly 310,000 compounds were called active. How the calls were made is not given here. Not all results are given here. Measured potencies and affinities stand elsewhere.

target: Large T antigen (Simian virus 40) (UniProt P03070); assay: SV40 large T antigen inhibitors, biochemical (AID 1903); conditions: SV40 large T antigen ATPase/helicase inhibition assay; at 20 µM; active compounds read high
Sequence (P03070 whole entry, looked up): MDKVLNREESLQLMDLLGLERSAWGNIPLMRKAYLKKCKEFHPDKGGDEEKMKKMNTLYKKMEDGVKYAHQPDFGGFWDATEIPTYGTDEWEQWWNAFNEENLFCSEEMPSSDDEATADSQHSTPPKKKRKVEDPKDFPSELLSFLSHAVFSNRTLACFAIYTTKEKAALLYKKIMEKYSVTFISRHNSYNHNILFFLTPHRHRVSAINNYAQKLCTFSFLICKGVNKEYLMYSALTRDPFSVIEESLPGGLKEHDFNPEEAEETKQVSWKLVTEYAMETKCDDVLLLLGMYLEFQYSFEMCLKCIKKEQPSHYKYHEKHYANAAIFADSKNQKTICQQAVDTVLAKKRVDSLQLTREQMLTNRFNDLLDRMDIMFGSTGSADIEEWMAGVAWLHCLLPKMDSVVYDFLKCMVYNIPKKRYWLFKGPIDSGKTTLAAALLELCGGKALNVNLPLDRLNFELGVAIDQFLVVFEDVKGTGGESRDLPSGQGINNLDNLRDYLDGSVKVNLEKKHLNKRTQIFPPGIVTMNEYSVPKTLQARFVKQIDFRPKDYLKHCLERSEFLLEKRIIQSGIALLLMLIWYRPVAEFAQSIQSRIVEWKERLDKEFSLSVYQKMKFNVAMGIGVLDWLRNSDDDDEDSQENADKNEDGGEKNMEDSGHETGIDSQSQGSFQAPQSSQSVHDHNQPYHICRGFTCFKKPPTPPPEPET

inhibition, inactive:
Nc1ccc(C(=O)O)cc1 4.17% and 15.4% and 26%, O=C(O)c1ccc(C(=O)C(=O)c2ccccc2)cc1 13.3%, Cc1cc(NC(=O)CCC(=O)N(Cc2ccccc2)C(C(=O)NC2CCCC2)c2ccco2)no1 (configuration not stated) 10.2%, O=C(CS(=O)CC(=O)Nc1ccccc1-c1ccccc1)Nc1ccc(F)cc1 (configuration not stated) 6.05%, Cc1ccc(Cn2c(=O)c3ccccc3n3c(CCC(=O)NCCN4CCOCC4)nnc23)cc1 3.95%, Cn1c(/C(C#N)=C/c2ccc(O)cc2)nc2ccccc21 9.77%, Cn1c(/C(C#N)=C/c2cccc(O)c2)nc2ccccc21 12.6%, COc1cc(/C=C(\C#N)c2ccccn2)ccc1OCc1ccc(Cl)cc1 12.1%, COc1cc(/C=C(\C#N)c2ccccn2)ccc1OCc1ccccc1 4.85%, O=C(C1CCN(S(=O)(=O)c2cccnc2)CC1)N1CCN(c2cccc(Cl)c2)CC1 3.44%, Cc1ccc2c(NC(=O)C3CC3)c(C)ccc2n1 13.3%, O=C(CCNC(=O)N1CC(=O)Nc2ccccc21)NCc1cccc(Cl)c1 8.76%, O=C(O)c1ccccc1SSc1ccccc1C(=O)O 1.77%, CCC(Sc1ccccc1C(=O)O)C(=O)O (configuration not stated) 1.42%, CCOC(=O)C1CCN(C(=O)COc2cccc(C)c2)CC1 4.64%, CCCCn1c(N)c(N(CC(C)C)C(=O)CSc2n[nH]c(-c3ccc(C)cc3)n2)c(=O)[nH]c1=O 13%, CCOC(=O)c1sc(NC(=O)c2cc3ccccc3o2)nc1C -6.17%, Cc1ccccc1C(=O)Nc1ccccc1N1CCCCC1 -0.09%, CCC(=O)Nc1ccc(N2CCCCC2)c(C(=O)Nc2ccccc2C)c1 0.82%, Cc1ccc(NC(N)=S)cc1 8.99%, CCCCOC(=O)Nc1ccc(C(N)=O)cc1 12.3%, CCOC(=O)c1c(C)c(C(=O)Nc2ccccc2)c(C)n1CC 10.4%, CCCCOC(=O)Nc1ccc(C(=O)OC)cc1 6.13%, Cc1ccc(NC(=S)c2ccc(N(C)C)cc2)cc1 -10.2%, CCOC(=O)c1c(C)c(C(=O)Nc2ccc3c(c2)OCCO3)c(C)n1CC 0.47%, COC(=O)C1=CN(Cc2ccccc2)C=C(C(=O)OC)C1c1ccc(OC)c(OC)c1 7.64%, Cc1ccc(N(C(=O)CNC(=O)c2ccco2)C(C(=O)NC2CCCCC2)c2ccncc2)c(C)c1 (configuration not stated) 23.9%
